# Only some compounds are listed: those with a hit (about 3.2% of all), similar ones and a draw of the others.
# TRb-SRC2 inh: inhibitors of human thyroid hormone receptor beta-SRC2 interaction; P10828; TRbeta-SRC2 peptide binding, fluorescence polarization; receptor liganded with 1 µM T3; Potency, µM (highest dose often 106 µM), inactives show at the top dose activity change, negative = inhibition, most hits filed as inhibitors; actives 0.065% (n = 280,000); AID 1469;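 note: plate controls were bound peptide for no effect and peptide without receptor for full effect; nearly all actives have a fitted effect of over 50% in size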
#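 Read-out is fluorescence polarization (555 nm excitation, 632 nm emission) of a Texas Red SRC2 coactivator peptide; loss of signal reflects blocked binding to human TRb ligand-binding domain in the presence of 1 uM T3.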
# GoLoco inh red: blocks human Gai1 binding to RGS12 GoLoco peptide, red readout; P63096; Gai1:RGS12 GoLoco peptide FP, rhodamine, 10 min; Potency, µM (series often up to 61.6 µM), without a hit: top-dose activity, negative = inhibition, actives largely listed as inhibitors; actives 0.44% (n = 230,000); AID 880; active = well fitted inhibition curve with a large enough effect, not every such curve was filed as active; inactive = no such curve, though single readings can be large or run the other way; note: nearly all actives have a fitted effect of over 30% in size
# Target sequence (P63096 whole entry, looked up): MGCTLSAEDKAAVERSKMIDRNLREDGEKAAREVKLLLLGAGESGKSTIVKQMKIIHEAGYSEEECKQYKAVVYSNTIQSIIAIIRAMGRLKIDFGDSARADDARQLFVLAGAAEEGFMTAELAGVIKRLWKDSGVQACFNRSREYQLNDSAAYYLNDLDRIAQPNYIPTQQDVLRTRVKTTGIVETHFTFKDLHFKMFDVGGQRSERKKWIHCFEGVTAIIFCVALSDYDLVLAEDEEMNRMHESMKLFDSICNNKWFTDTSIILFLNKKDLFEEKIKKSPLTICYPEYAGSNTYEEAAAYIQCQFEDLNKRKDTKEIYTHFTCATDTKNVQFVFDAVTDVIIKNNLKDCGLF
# Tau fibril ThT: tau fibrillization inhibition (ThT binding). actives 2.1% (n = 270,000). recombinant tau K18 P301L, heparin-induced fibrillization, ThT fluorescence. Potency, µM (titrated, usually from 57.4 µM), inactives show at the highest dose activity, negative = inhibition, hits mostly inhibitors. P10636; note: nearly all actives have a fitted effect of over 55% in size
# Target sequence (P10636 561-689 P618L limits assumed): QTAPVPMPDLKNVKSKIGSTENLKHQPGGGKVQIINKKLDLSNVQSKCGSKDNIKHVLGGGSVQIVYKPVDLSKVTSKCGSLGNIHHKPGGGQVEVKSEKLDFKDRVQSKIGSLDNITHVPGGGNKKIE
#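 K18 P301L tau (15 uM + 0.24 uM Alexa 594-tagged), heparin 20 uM, NaOAc pH 7, 6 h 37 C; ThT 30 uM, 1 h RT, ex 450/em 510 nm.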
# TexasRed fluor: alters Texas Red total fluorescence, flagging assay interference; TRb/SRC2 Texas Red total fluorescence interference; Potency, µM (highest dose often 106 µM), for inactives: at the highest dose fluorescence change, negative = quenching; actives 0.29% (n = 280,000); active = well fitted curve in either direction with a large enough effect; inconclusive = small, poorly fitted or top-dose-only effect
#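 Human TRb ligand-binding domain at 0.6 uM with 20 nM Texas Red SRC2 peptide in Tris buffer containing 1 uM T3 and 5% DMSO, incubated with compound 5 h at ambient temperature. Total fluorescence (555/632 nm) calculated as parallel + 2 × perpendicular.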
# Tau FP inhib: tau fibrillization inhibition (FP) | P10636 | K18 P301L tau heparin fibrillization, Alexa594 FP, 6 h | Potency, µM (doses to about 57.7 µM), without a hit: at the highest dose activity, negative = inhibition, actives largely listed as inhibitors | actives 0.39% (n = 280,000) | AID 1468; note: nearly all actives have a fitted effect of over 55% in size
#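 Heparin (20 uM) drove fibril formation of recombinant tau K18 P301L, 15 uM unlabeled with 0.24 uM Alexa 594 label, for 6 hr at 37 C in 100 mM sodium acetate pH 7. Fluorescence polarization (555/632 nm) read 1 hr after 30 uM ThT.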
# Tau fluor cs: counter-screen for tau fibril formation inhibitors. Potency, µM (top dose mostly 57.7 µM), without a hit: at the top dose activity change, negative = decrease. actives 0.93% (n = 280,000). tau K18 P301L Alexa594 fluorescence, heparin fibrillization; note: nearly all actives have a fitted effect of over 55% in size
#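 Human tau K18 P301L (15 uM unlabeled, 0.24 uM Alexa 594-labeled) in 100 mM sodium acetate pH 7 with 20 uM heparin, 6 hr at 37 C. ThT 30 uM added, 1 hr ambient; Alexa 594 FP and total fluorescence read at 555/632 nm.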
# * hit, by the source's call; ? = inconclusive; / = no result shown; ! = not confirmed by another sample; [ ] = another dose, or the depositor's remark. Unless noted, calls come from the whole dose curve; as a rule, active = well fitted curve in the direction sought with a large enough effect; inconclusive = small, poorly fitted or top-dose-only effect, or another doubt; inactive = no such curve, though single readings can be large; an effect the other way counts as inactive or inconclusive. Unless noted, % is set by controls: 0 for no effect and ±100 for the full control effect; potency is the fitted concentration of half-maximal effect.
SMILES,TRb-SRC2 inh,GoLoco inh red,Tau fibril ThT,TexasRed fluor,Tau FP inhib,Tau fluor cs
CCOC(=O)N1CCc2c(sc3c2c(=O)n(Cc2ccccc2)c(=O)n3CC(=O)Nc2ccc(C)cc2C)C1,-2.8%,/,1.9%,1.0%,-5.4%,-13.2%
CN(C)Cc1cc(C(C)(C)C)ccc1-c1ccc(C(C)(C)C)cc1CN(C)C,/,7.8%[14.2 µM],/,/,/,/
COc1ccc(-c2cn3cccnc3n2)cc1NC(=O)Nc1ccc(Cl)cc1,-1.0%,/,?,-2.2%,-8.2%,14.1µM*[quencher]
O=C(CN1c2ccc(Br)cc2-c2ccccc2S1(=O)=O)N1CCCCC1,-9.6%,/,-3.7%,4.7%,2.7%,-9.9%
CNC[C@@H](SC)c1ccc(O)c(O)c1,/,6.9%[14.2 µM],/,/,/,/
COC(=O)NC(/C=C/c1ccccc1)[C@]1(C(C)=O)CCCC1=O (stereo partly drawn),6.9%[11.2 µM],/,-0.8%[11.5 µM],-0.4%[11.2 µM],4.3%[11.6 µM],-1.4%[11.6 µM]
CCc1ccccc1NCC(=O)Nc1ccc(Cl)c(C(F)(F)F)c1,5.4%,4.8%,-18.9%,-1.5%,?,17.8µM*[quencher]
Cc1snc(SCC(=O)c2ccc([N+](=O)[O-])cc2)c1C#N,-7.4%,14.1µM*,14.1µM*,-6.0%,?,-26.3%
CCOc1ccc(Nc2ncnc3ccc([N+](=O)[O-])cc23)cc1,-3.7%,-3.4%,10µM*,-5.8%,15.8%,-16.4%
O=C(Nc1sc(-c2ccccc2)cc1C(=O)O)c1ccccc1,5.3%,8.8%,12.6µM*,-12.0%,-8.5%,?
CCCCCC1CCC(=O)O1 (stereo not drawn),7.0%[201 µM],/,/,-4.0%[201 µM],/,/
COc1cc(NC(=O)c2ccco2)c(OC)cc1NC(=O)Nc1ccc(Cl)cc1,3.3%,4.2%,?,-4.7%,12.1%,8.91µM*[quencher]
CC(=O)Oc1c(C)cc(O)c2ccccc12,-1.1%,6.6%,25.1µM*,-2.3%,?,?
COCCNC(=O)c1c(NC(=O)c2cc(=O)c3cc(C)cc(C)c3o2)sc2c1CCCC2,6.7%,/,?,-14.1%,1.0%,-8.0%
CN(C)c1ccc(C(CNC(=O)c2ccccc2F)c2c[nH]c3ccccc23)cc1 (stereo not drawn),0.8%,51.4%,-13.6%,3.5%,?,?
Oc1ccccc1-c1nc2c3ccccc3c3ccccc3c2[nH]1,2.0%,11.2%,?,-3.9%,-4.9%,10µM*[quencher]
O=C(NCc1ccccc1Cl)c1cnc(N2CCCCC2)c2ccccc12,-15.1%,/,-9.7%,1585µM*[quencher],7.0%,-7.1%
NC(=O)c1cc(N)ccc1N1CCCCC1,-3.8%,3.6%,-12.0%,-3.4%,-4.7%,-7.7%
CC(C)C[C@H](NC(=O)[C@H](CO)NC(=O)[C@@H]1CCCN1C(=O)[C@H](Cc1ccc(O)cc1)NC(=O)[C@H](CC(C)C)NC(=O)[C@H](CC(C)C)NC(=O)[C@@H]1CCCN1C(=O)[C@@H](NC(=O)[C@H](CO)NC(=O)[C@H](CO)NC(=O)[C@H](CO)NC(=O)[C@H](CO)NC(=O)[C@@H]1CCCN1C(=O)[C@@H](NC(=O)[C@@H](N)CO)C(C)C)[C@@H](C)O)C(=O)N[C@@H](C)C(=O)N[C@@H](CC(C)C)C(=O)N1CCC[C@H]1C(=O)N[C@@H](C)C(=O)N1CCC[C@H]1C(=O)O,-1.7%,/,/,-1.5%,/,/
CC(=O)OC(C)(C)C1CC=C(C)CC1 (stereo not drawn),-0.1%[201 µM],/,/,3.0%[201 µM],/,/
CN(C)c1ccc(NC(=O)c2cnsn2)cc1,3.4%,6.8%,10µM*,-0.7%,-2.5%,-20.9%
COc1cccc(CC(=O)Nc2ccc3nc(N4CCC(C)CC4)cc(C)c3c2)c1,-2.8%,/,?,-1.7%,?,14.1µM*[quencher]
CCNC(=O)c1c(N)sc2c1CCCCC2,-4.0%,24.8%,31.6µM*,4.7%,?,-18.8%
Cc1ccc(/C=C2\SC(=S)N(C3CCS(=O)(=O)C3)C2=O)cc1 (stereo not drawn),-5.8%,1.8%,?,-0.3%,?,-15.8%

# Assay outcomes: PubChem, National Center for Advancing Translational Sciences (NCATS)
